# Laboratory results from PubChem BioAssay.
# Active and inactive are the calls of the source.
# Legend:
# [1] = optical density shifts of acrAB sulA E. coli – strain DRC41, OD650, 48 h, E. coli filamentation inducer project, primary screen (AID 1152); conditions: higher = more signal, called active from +8 up or from −8 down;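 note: E. coli MC1000 strain DRC41 lacking acrAB efflux pump and sulA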
# [2] = probe aLefty1 binding on compound microarray – biochemical, small-molecule microarray, 635/667 nm fluorescence, primary screen (AID 1153); conditions: higher = more signal;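 note: score merges spot fluorescence with signal-to-noise ratio from the scanned slide images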
# [3] = plasmodial surface anion channel blockers, osmotic lysis – cell-based, P. falciparum Indochina, OD700, 1 h, primary screen (AID 1154); conditions: P. falciparum Indochina infected RBC osmotic lysis, higher = more signal, called active from +8 up or from −8 down
# [4] = plasmodial surface anion channel blockers, osmotic lysis – cell-based, P. falciparum Indochina, OD700, 2 h, primary screen (AID 1155);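 note: lysis reports solute entry through the parasite surface anion channel PSAC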; conditions: P. falciparum Indochina infected erythrocytes, higher = more signal, called active from +8 up or from −8 down
# [5] = changes in parasitized red cell lysis, either direction – P. falciparum Indochina, OD700, 3 h, PSAC antagonist project, primary screen (AID 1156); conditions: P. falciparum-infected erythrocytes, osmotic lysis, higher = more signal, called active from +8 up or from −8 down
# [6] = plasmodial surface anion channel blockers, osmotic lysis – cell-based, P. falciparum Indochina, OD700, 18 h, primary screen (AID 1157); conditions: P. falciparum Indochina infected erythrocytes, osmotic lysis OD700, 18 h; higher = more signal, called active from +8 up or from −8 down
# [7] = S6 kinase pathway phospho-S6 level changes – cell-based, A549, cytoblot, luminescence, serum-stimulated, primary screen (AID 1158); conditions: 5 h, higher = more signal;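 note: serum-stimulated A549 lung adenocarcinoma cells; signal is phosphorylated S6 detected by cytoblot immunostaining with HRP secondary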
# [8] = molecular target: NADPH oxidase 2 (Homo sapiens) (UniProt P04839); test: compounds shifting NOX2 Amplex Red fluorescence – cell-based, HEK293-NOX2, PMA-stimulated, NOX inhibitor project, primary screen (AID 1159); conditions: 45 min, higher = more signal, called active from +8 up or from −8 down; note: test concentration not given here
# NADPH oxidase 2 (Homo sapiens), sequence (P04839 whole entry, looked up): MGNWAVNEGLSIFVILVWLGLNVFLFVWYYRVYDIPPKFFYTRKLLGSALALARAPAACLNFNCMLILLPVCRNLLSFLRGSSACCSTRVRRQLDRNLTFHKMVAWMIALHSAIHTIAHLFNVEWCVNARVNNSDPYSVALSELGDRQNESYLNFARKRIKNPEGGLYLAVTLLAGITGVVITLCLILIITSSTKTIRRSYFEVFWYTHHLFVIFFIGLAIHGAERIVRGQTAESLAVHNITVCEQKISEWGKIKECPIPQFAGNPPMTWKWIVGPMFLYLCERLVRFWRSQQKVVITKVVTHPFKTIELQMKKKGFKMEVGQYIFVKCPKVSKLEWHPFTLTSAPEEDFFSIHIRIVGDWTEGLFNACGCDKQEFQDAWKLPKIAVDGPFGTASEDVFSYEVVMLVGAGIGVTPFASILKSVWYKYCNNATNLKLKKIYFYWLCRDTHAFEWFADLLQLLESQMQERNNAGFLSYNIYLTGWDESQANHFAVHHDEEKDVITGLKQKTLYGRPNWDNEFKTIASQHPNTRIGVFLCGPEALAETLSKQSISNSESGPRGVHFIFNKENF
# [9] = molecular target: NADPH oxidase 4 (Homo sapiens) (UniProt Q9NPH5); test: compounds shifting NOX4 Amplex Red fluorescence – cell-based, HEK293-NOX4, tetracycline-induced, NOX inhibitor project, primary screen (AID 1160); conditions: HEK293-NOX4, Amplex Red H2O2 fluorescence, 45 min; higher = more signal, called active from +8 up or from −8 down
# NADPH oxidase 4 (Homo sapiens), sequence (Q9NPH5 whole entry, looked up): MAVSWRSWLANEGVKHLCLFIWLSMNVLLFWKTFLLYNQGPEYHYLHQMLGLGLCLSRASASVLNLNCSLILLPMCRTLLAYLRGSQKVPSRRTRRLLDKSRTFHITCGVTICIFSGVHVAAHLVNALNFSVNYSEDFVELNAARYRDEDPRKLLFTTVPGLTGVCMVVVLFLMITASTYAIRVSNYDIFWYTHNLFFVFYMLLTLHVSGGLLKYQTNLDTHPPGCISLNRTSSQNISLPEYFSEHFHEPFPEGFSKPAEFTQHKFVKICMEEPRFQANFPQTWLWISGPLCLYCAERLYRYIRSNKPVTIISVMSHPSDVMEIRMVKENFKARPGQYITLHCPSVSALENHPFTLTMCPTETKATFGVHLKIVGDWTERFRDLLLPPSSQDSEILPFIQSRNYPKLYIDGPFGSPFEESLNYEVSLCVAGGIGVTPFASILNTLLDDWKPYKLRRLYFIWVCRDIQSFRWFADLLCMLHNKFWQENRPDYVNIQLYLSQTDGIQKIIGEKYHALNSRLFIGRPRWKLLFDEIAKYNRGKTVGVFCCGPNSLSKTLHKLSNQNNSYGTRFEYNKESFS
# [10] = molecular target: NADPH oxidase 5 (Homo sapiens) (UniProt Q96PH1); test: compounds shifting NOX5 Amplex Red fluorescence – cell-based, HEK293-NOX5, NOX inhibitor project, primary screen (AID 1161); conditions: HEK293-NOX5, ionomycin, 45 min, higher = more signal
# NADPH oxidase 5 (Homo sapiens), sequence (Q96PH1 whole entry, looked up): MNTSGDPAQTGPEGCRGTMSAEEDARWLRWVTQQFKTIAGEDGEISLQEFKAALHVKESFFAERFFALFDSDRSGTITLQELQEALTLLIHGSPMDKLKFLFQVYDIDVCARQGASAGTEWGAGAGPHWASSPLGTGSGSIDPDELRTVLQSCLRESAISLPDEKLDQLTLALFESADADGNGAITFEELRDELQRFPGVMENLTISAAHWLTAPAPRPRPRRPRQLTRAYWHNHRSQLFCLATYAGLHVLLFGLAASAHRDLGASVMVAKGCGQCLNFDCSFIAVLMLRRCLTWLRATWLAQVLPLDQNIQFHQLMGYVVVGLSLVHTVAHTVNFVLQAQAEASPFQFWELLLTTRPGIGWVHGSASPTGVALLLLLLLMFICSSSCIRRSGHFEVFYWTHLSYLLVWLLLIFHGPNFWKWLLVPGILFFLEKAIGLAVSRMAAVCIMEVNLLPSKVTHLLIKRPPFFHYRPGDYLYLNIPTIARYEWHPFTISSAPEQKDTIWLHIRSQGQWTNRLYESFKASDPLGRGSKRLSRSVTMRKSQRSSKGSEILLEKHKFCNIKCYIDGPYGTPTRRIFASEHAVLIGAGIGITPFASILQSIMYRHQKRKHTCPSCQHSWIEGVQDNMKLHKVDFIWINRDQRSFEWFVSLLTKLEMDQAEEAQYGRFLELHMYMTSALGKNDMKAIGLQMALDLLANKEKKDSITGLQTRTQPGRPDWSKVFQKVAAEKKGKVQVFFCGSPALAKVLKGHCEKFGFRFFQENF
Compound,z-score [1],composite z-score [2],z-score [3],z-score [4],z-score [5],z-score [6],z-score [7],z-score [8],z-score [9],z-score [10]
CC(C)=CCCC(C)=CCON=C1C[C@@H](O)[C@@H](O)[C@@H]2[C@@H]3C(=O)N(C[C@@H]4CCCO4)C(=O)[C@@H]3CC[C@@H]12,0.381 (inactive),0.0371,1.53 (inactive),0.767 (inactive),0.369 (inactive),0.549 (inactive),-0.622,0.752 (inactive),0.604 (inactive),0.0838
NCCCCCNC(=O)[C@@H]1C[C@@H]2C(=O)N3CCC[C@H]3C(=O)N2[C@@H]1c1cccc(OCCO)c1,-0.221 (inactive),1.55,3.25 (inactive),0.506 (inactive),0.744 (inactive),0.0814 (inactive),0.0413,2.41 (inactive),1.19 (inactive),0.961
O=C(NN=C1C[C@@H](O)[C@@H](O)[C@@H]2[C@@H]3C(=O)N(c4cccc(Oc5ccccc5)c4)C(=O)[C@@H]3CC[C@H]12)OCc1ccccc1,-0.155 (inactive),0.0406,2.26 (inactive),1.1 (inactive),2.32 (inactive),0.527 (inactive),-0.738,1.25 (inactive),0.056 (inactive),0.825
COc1ccc([Si](C)(C)[C@H]2[C@H](CC(=O)N3CCC[C@H]3CO)O[C@@]3(C(=O)N(Cc4cccc(N5C(=O)COc6ccccc65)c4)c4ccccc43)[C@@H]2C)cc1,1.62 (inactive),0.169,6.56 (inactive),0.0867 (inactive),-0.749 (inactive),-0.701 (inactive),1.03,1.1 (inactive),1.21 (inactive),2.99
O=C1C[C@@H](O)[C@@H](O)[C@@H]2[C@@H]3C(=O)N(Cc4ccc5c(c4)OCO5)C(=O)[C@@H]3CC[C@@H]12,0.306 (inactive),-0.103,4.63 (inactive),0.632 (inactive),0.311 (inactive),0.182 (inactive),-0.352,0.323 (inactive),-0.209 (inactive),-0.246
C=CC[C@@H]1C=C[C@H](ON=Cc2ccc(C(=O)N3[C@H](c4ccc(C)cc4)[C@@H](C)CC[C@H]3C(=O)OC)cc2)[C@@H](CO)O1,0.69 (inactive),-0.0945,2.78 (inactive),0.852 (inactive),-0.273 (inactive),0.637 (inactive),-1.15,-0.428 (inactive),0.569 (inactive),-0.0942
COCCCNC(=O)[C@]1(CCC(=O)OC(C)(C)C)N=C(c2ccc(OCCCO)cc2)O[C@@H]1c1ccccc1N=[N+]=[N-],0.734 (inactive),0.483,32.7 (active),29.9 (active),4.05 (inactive),7.68 (inactive),0.0838,-2.44 (inactive),1.59 (inactive),-2.19
O=C1C2=CC[C@H]3C(=O)N(Cc4ccc5c(c4)OCO5)C(=O)[C@H]3[C@H]2[C@H](O)[C@@H]2O[C@H]12,0.0561 (inactive),-0.0464,-1 (inactive),-0.507 (inactive),-0.906 (inactive),0.0094 (inactive),0.116,-0.382 (inactive),-0.111 (inactive),0.104
CO[C@H]1O[C@H](CO)[C@@H](OC(=O)Nc2ccc3c(c2)OCO3)[C@H](OC(=O)Nc2ccccc2-c2ccccc2)[C@@H]1OC(=O)Nc1ccccc1-c1ccccc1,0.181 (inactive),0.298,2.44 (inactive),1.7 (inactive),0.433 (inactive),1.14 (inactive),-0.0879,2.75 (inactive),-0.0563 (inactive),-0.303
COC(=O)[C@]1(CO)N=C(c2ccc(OCCCO)cc2)O[C@@H]1c1ccccc1N=[N+]=[N-],0.248 (inactive),0.191,18.3 (active),2.32 (inactive),1.49 (inactive),0.742 (inactive),-0.315,-0.502 (inactive),0.0857 (inactive),-0.514
CN1C(=O)C2C(C1=O)C1C=C(CCCO)C2C(c2ccc(CN3CCCC3)cc2)N1C (stereo not given),-0.204 (inactive),0.0811,1.51 (inactive),0.621 (inactive),0.914 (inactive),0.378 (inactive),0.318,-2.14 (inactive),-1.25 (inactive),-0.91
CC1(C)OCC(C(O)C2=CCCCC2=O)CO1 (stereo not given),-3.47 (inactive),0.138,0.0704 (inactive),0.137 (inactive),0.864 (inactive),0.348 (inactive),0.315,0.362 (inactive),-0.247 (inactive),1.07
CO[C@@H]1COC(=O)CC=C[C@@H](C)[C@@H]2C=C[C@@H](O)[C@@H](COC(=O)CC=C[C@H]1C)O2,0.301 (inactive),-0.012,0.118 (inactive),-1.35 (inactive),-1.66 (inactive),-1.73 (inactive),0.805,-0.0926 (inactive),0.492 (inactive),0.957
CC(C)=CCCC(C)=CCON=C1[C@H]2CCn3c(=O)n(Cc4cc5c(cc4Cl)OCO5)c(=O)n3[C@H]2[C@H](O)[C@@H]2O[C@H]12,-0.939 (inactive),-0.0559,1.34 (inactive),0.722 (inactive),0.555 (inactive),0.38 (inactive),0.181,0.594 (inactive),-1.12 (inactive),-0.711
COC(=O)[C@@]1(Cc2ccccc2)[C@H]2c3cc(C(=O)N4CCCC4)n(Cc4ccccn4)c3C[C@H]2CN1C(=O)c1ccccc1,-1.04 (inactive),1.27,2.24 (inactive),0.278 (inactive),2.27 (inactive),1.03 (inactive),0.741,0.401 (inactive),-1.83 (inactive),-3.72
CCOC(=O)[C@H](Cc1ccccc1)NC(=O)CCC1CC(OC(=O)NCc2ccc3c(c2)OCO3)CC2(CCCC(COC(=O)NCC(c3ccccc3)c3ccccc3)O2)O1 (stereo not given in full),1.13 (inactive),-0.0046,13.8 (active),4.29 (inactive),0.394 (inactive),1.3 (inactive),0.0394,-0.742 (inactive),0.406 (inactive),0.491
CCCC[C@H]1OB(O)C[C@H]2C1=C(C)C[C@H]1C(=O)N(C)C(=O)[C@H]12,-0.908 (inactive),-0.147,0.39 (inactive),-0.123 (inactive),-0.974 (inactive),0.0834 (inactive),0.292,-0.76 (inactive),0.332 (inactive),-0.235
CC(=O)OC[C@H]1O[C@@H](ON=C[C@@H](C)[C@H](OCc2ccccc2)C(C)C)[C@H](OC(C)=O)[C@@H](OC(C)=O)[C@@H]1OC(C)=O,0.319 (inactive),0.113,0.857 (inactive),0.536 (inactive),1.04 (inactive),0.22 (inactive),0.761,-0.72 (inactive),0.404 (inactive),-0.856
CC1CC/C=C\[C@H]2OC34C=CCN(C(C)C)C(=O)[C@H]3N(CCCO)C(=O)[C@@H]4C2C(=O)O1 (stereo not given in full),0.658 (inactive),-0.0536,0.0261 (inactive),-0.0331 (inactive),-0.0769 (inactive),-0.207 (inactive),-0.251,1.57 (inactive),0.213 (inactive),2.02
COc1ccc(COC(=O)NN=C2C[C@@H](O)[C@@H](O)[C@@H]3[C@@H]4C(=O)N(c5ccc(F)cc5F)C(=O)[C@@H]4CC[C@@H]23)cc1,0.0009 (inactive),0.235,5.54 (inactive),0.54 (inactive),1.15 (inactive),0.302 (inactive),0.281,1.5 (inactive),-1.98 (inactive),-1.12
CCOC(=O)[C@H](CC(C)C)NC(=O)CCC1CC(OC(=O)NCc2cccc3ccccc23)CC2(CCCC(COC(=O)NCCc3ccccc3OC)O2)O1 (stereo not given in full),-0.596 (inactive),-0.147,-1.28 (inactive),-0.0901 (inactive),-0.868 (inactive),0.298 (inactive),0.0059,0.527 (inactive),0.69 (inactive),1.02
CO[C@@H]1COC(=O)CCC[C@@H](C)[C@H](OC)COC(=O)[C@H](Cc2ccccc2)NC(=O)CC=C[C@H]1C,0.585 (inactive),-0.235,1.99 (inactive),1.07 (inactive),1.21 (inactive),0.368 (inactive),1.02,0.0908 (inactive),-0.255 (inactive),-0.444
O=C(CS)NCCCCCNC(=O)[C@H]1C[C@H]2C(=O)N3CCC[C@H]3C(=O)N2[C@H]1c1cccc(OCCO)c1,-0.0612 (inactive),0.315,3.12 (inactive),0.55 (inactive),-2.35 (inactive),0.35 (inactive),0.345,1.45 (inactive),0.557 (inactive),0.557
